Laboratory results published in PubChem BioAssay AID2284145 (EPA ToxCast).
The source made the active and inactive calls. Rule for the calls: active = hit-call score of the fitted dose curve at least 0.9, where 1 is the maximum; inactive = score below 0.9.

target: human Adrenoceptor beta1 Antagonism, ADRB1 (gene 153) (UniProt P08588); assay: ERF_TW_GPCR_hADRB1: Eurofins (ERF) G Protein-Coupled Receptor (GPCR) Radioligand Binding LeadHunter Assay for human Adrenoceptor beta1 Antagonism
Protocol: ERF_TW_GPCR_hADRB1 is a biochemical, single-readout assay that uses extracted gene-proteins in a cell-free assay. Measurements were taken 2 hour after chemical dosing in a 96-well plate. See beta1 Human Adrenoceptor GPCR Binding (Antagonist Radioligand) Assay, Panlabs.ERF_TW_GPCR_hADRB1 is an assay component calculated from the ERF_TW_GPCR_hADRB1 assay. It is designed to measure radioligand binding using a type of binding reporter as detected by scintillation counting with radiometry technology.Data from the assay component ERF_TW_GPCR_hADRB1 was analyzed at the assay endpoint, ERF_TW_GPCR_hADRB1, in the positive analysis fitting direction relative to DMSO as the negative control and baseline of activity. Using a type of binding reporter, loss-of-signal activity can be used to understand changes in radioligand binding as they relate to gene ADRB1. To generalize the intended target to other relatable targets, this assay endpoint is annotated to the gpcr intended target family, where the subfamily is adrenoceptor.
Human recombinant adrenergic beta1 receptors expressed in HEK 293 cells are used in modified Tris-HCl buffer pH 7.4. A 25 ug aliquot is incubated with 0.03 nM [125I]Cyanopindolol for 120 minutes at 25C. […] Receptors are filtered and washed, the filters are then counted to determine [125I]Cyanopindolol specifically bound. […]

Chain of human Adrenoceptor beta1 Antagonism, ADRB1 (gene 153) (P08588 whole entry, looked up): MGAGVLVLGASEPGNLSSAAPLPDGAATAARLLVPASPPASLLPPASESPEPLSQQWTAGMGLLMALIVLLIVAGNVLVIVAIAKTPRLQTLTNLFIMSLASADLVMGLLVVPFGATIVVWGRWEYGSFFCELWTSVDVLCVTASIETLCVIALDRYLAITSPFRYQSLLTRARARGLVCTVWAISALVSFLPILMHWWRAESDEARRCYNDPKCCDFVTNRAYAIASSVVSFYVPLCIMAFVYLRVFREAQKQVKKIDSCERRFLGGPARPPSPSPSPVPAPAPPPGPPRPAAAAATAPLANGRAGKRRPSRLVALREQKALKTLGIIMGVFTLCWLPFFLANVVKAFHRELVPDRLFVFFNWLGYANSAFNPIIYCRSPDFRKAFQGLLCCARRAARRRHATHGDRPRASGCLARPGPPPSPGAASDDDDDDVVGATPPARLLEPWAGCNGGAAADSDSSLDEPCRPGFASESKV

**Q.** How did the AC50 turn out when `O=C(/C=C/c1ccc(O)cc1)CC(=O)/C=C/c1ccc(O)cc1` was run?
**A.** 1130 nM (active)
